# Data reported in PubChem BioAssay AID1508602 (The Scripps Research Institute Molecular Screening Center, 2020).
# Values joined by “and” are separate entries in the source; they are usually repeats but may differ in a detail not shown here. Equal entries are not always repeated. Hit rate of the full screen: of about 650,000 compounds, about 6,800 (1%) were called active. Cut-off read from the data, not from the text of the source: active = activation above about 4.9%; inactive = the rest. The list comes from a sample in which actives are over-represented; it also holds similar structures and randomly drawn compounds.
# Target: G-protein coupled receptor 151 (Homo sapiens) (UniProt Q8TDV0)
# Test: activators of human GPR151, primary screen, cell-based, PathHunter beta-arrestin, luminescence (AID 1508602);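 note: 0% = median of compound wells and 100% = cells with positive control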
# Settings: PathHunter beta-arrestin GPR151 cells, at 11.2 µM, active compounds read high
# G-protein coupled receptor 151 (Homo sapiens), sequence (Q8TDV0 whole entry, looked up): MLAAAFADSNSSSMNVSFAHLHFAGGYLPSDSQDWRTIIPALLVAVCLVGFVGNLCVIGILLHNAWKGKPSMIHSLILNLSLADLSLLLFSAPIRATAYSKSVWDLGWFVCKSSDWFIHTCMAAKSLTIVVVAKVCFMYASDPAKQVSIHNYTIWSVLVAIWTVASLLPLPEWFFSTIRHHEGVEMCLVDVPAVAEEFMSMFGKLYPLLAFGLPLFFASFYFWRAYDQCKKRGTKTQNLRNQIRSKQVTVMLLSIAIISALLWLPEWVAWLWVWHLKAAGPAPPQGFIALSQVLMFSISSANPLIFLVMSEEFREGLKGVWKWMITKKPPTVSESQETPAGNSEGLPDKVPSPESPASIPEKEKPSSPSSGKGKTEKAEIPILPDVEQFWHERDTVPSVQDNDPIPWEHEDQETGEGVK
row,Compound,activation
1,COc1cc(/C=N/NC(=O)c2cccs2)cc(OC)c1OC,-1.73% (inactive)
2,Cc1ccc(N(CC(=O)N/N=C/c2ccc(C)c(C)c2C)S(C)(=O)=O)cc1,0.882% (inactive)
3,COc1cc(C(=O)Nc2c3c(nn2-c2ccc(F)cc2)CSC3)cc(OC)c1OC,1.91% (inactive)
4,O=S(=O)(NCc1csc(-c2cccnc2)n1)c1ccc2ccccc2c1,5.9% (active)
5,COc1cccc(-c2nnc(NC(=O)CSc3ccccc3)o2)c1,9.1% (active)
6,COc1ccccc1C1C(C(N)=O)=C(C)Nc2nc(CCCO)nn21 (stereo unspecified),7.86% (active)
7,N#C/C(=C/c1ccc(Br)o1)C(=O)NCCc1c[nH]c2ccccc12,0.189% (inactive)
8,CC1=NN(c2cccc(Cl)c2)C(=O)/C1=C/c1ccc(-c2ccc(F)cc2)o1,1.46% (inactive)
9,CCOc1ccc(/C=C2N=C(/C=C\c3cccc([N+](=O)[O-])c3)OC/2=O)cc1,-1.22% (inactive)
10,O=C(NCCc1ccccc1)C(=O)NCCC1CCCCC1,-1.51% (inactive)
11,CCN(CC)C(=O)C1CCCN(c2ncc(C)c(Nc3ccc(N4CCOCC4)cc3)n2)C1 (stereo unspecified),0.13% (inactive)
12,CCCCc1ccc2c(N)c(C(=O)Nc3ccc(C(=O)O)cc3)sc2n1,-1.27% (inactive)
13,CC(=O)Nc1ccc2c(c1)CN(Cc1ccccc1)CO2,1.47% (inactive)
14,COc1ccc(C(=O)NCC(=O)O)cc1[N+](=O)[O-],-1.88% (inactive)
15,Cc1cnc(CNC(=O)c2ccc3cncc(-c4cc5ccccc5o4)c3n2)cn1,-1.58% (inactive)
16,N=C1CCCN1CC(=O)c1ccccc1,0.114% (inactive)
17,CN1CCN(CC(O)COCc2ccc3c(c2)OCO3)CC1 (stereo unspecified),10.1% (active)
18,CNC(=O)c1c(NC(=O)c2ccccc2F)sc2c1CCC(C(C)(C)C)C2 (stereo unspecified),2.94% (inactive)
19,c1ccc(CSc2ncnc3sc4c(c23)CCCC4)cc1,3.13% (inactive)
20,CC(C)(C)C(=O)CSc1nc2c(sc(=S)n2CCc2ccccc2)c(=O)n1Cc1ccco1,-0.941% (inactive)
21,NC(=O)Cn1c(=O)n(CCCCC(=O)NCCc2ccccc2)c(=O)c2ccccc21,-0.245% (inactive)
22,Brc1cnc(NC2CCCCC2)nc1,7.99% (active)
23,O=C(N/N=C\c1ccccc1)c1ccccn1,-3.62% (inactive)

row,Compound,activation
1,O=C(NCc1ccccc1)N(CCN1CCCC1)Cc1cc2cc3c(cc2[nH]c1=O)OCO3,-0.475% (inactive)
2,C=CCSc1nnc(-c2cc(N(C)C)nc(N(C)C)n2)n1C,3.52% (inactive)
3,COc1ccc(OCC(=O)NCC(F)(F)F)c([N+](=O)[O-])c1,1.07% (inactive)
4,COc1ccc(C2=NN(C(=O)c3ccccc3Cl)C(c3cccc(OC)c3OC)C2)cc1OC (stereo unspecified),-0.321% (inactive)
5,CCOC(=O)c1sc(NC(C)=O)c(C#N)c1C,-1.06% (inactive) and -0.982% (inactive)
6,O=C(Nc1ccccc1)c1cnc(N2CCC(N3CCOCC3)CC2)s1,-1.62% (inactive)
7,CN1NC2(CCCCC2)N(c2ccccc2)C1=S,0.403% (inactive)
8,COc1ccccc1/C=C/CN1CCNC(=O)C1CC(=O)NC1CC1 (stereo unspecified),-1.56% (inactive)
9,CCOC(=O)C1=CN(C)C=C(C(=O)OCC)C1c1ccc(OC)cc1,5.01% (active)
10,COc1ccc(OC)c(S(=O)(=O)Oc2ccc(Cl)c3cccnc23)c1,12.1% (active)
11,CCCc1cc(=O)[nH]c(SCC(=O)Nc2ccc(C(N)=O)cc2)n1,-0.889% (inactive)
12,COc1ccc(N2C(=O)CSC2c2cccc(Cl)c2Cl)cc1Cl (stereo unspecified),0.734% (inactive)
13,COc1ccc(C2=NN(C(=O)CSc3nnc(CNC(=O)c4ccc(S(=O)(=O)N(C)C)cc4)n3C)C(c3ccc(C)cc3)C2)cc1 (stereo unspecified),1.11% (inactive)
14,COCCOC(=O)C1=C(N)OC2=C(C(=O)CC(C)(C)C2)C1c1ccc(F)c(F)c1 (stereo unspecified),0.277% (inactive)
15,COC(CNC(=O)CC(NS(=O)(=O)c1ccc(C)cc1)c1ccco1)OC (stereo unspecified),-0.827% (inactive)
16,O=C1CSC2=NCN(c3ccc(I)cc3)CN12,0.445% (inactive)
17,CS(=O)(=O)N(CC(=O)Nc1ccc(F)cc1F)c1cccc([N+](=O)[O-])c1,-0.142% (inactive)
18,CC/C=C\C/C=C\C/C=C\C/C=C\C/C=C\C[C@H]1O[C@H]1CCC(=O)OC,0.982% (inactive)
19,O=C1NC2(CCN(CC(=O)N3CCCCC3)CC2)Nc2ccccc21,-0.0006% (inactive)
20,Cc1ccccc1NC(=O)CSc1nnc(NC(=O)CCc2ccccc2)s1,-0.763% (inactive)
21,O=C(NCCc1ccsc1)c1ccccc1Cl,-3.26% (inactive)
22,COc1ccc(CC(=O)Nc2ccc(-c3nnc(-c4ccccc4)o3)cc2)cc1,7.27% (active)
23,Cc1ccc(NC(=O)CSc2nnc3sc4ccccc4n23)cc1,-0.639% (inactive)

row,Compound,activation
1,CCCCc1ccc(N=Cc2nc(-c3cccc4ccccc34)oc2O)cc1,7.67% (active)
2,CC(C)CNC(=O)C(C)N(c1ccccc1)S(C)(=O)=O (stereo unspecified),1.91% (inactive)
3,CCOC(=O)c1cnc2c(C)cc(Cl)cc2c1Nc1cccc([N+](=O)[O-])c1,-1.43% (inactive)
4,CCOC(=O)c1c(-c2ccc(OC)cc2)oc2ccc(OC(=O)c3ccccc3OC)cc12,-0.167% (inactive)
5,O=S(=O)(c1ccc(F)cc1)N1CCN(CCCc2ccccc2)CC1,5.43% (active)
6,COc1cc(CN(C(=O)c2cncs2)C2CCCC2)cc(OC)c1OCC1CCCO1 (stereo unspecified),-1.02% (inactive)
7,COc1ccc(-c2cc(-c3cccs3)nc3sc(C(N)=O)c(N)c23)cc1,-1.24% (inactive)
8,Cc1cc(C)cc(NC(=O)NC2CCN(CC(=O)Nc3cccc(Cl)c3C)CC2)c1,0.14% (inactive)
9,C=CCn1c2ccccc2c2nnc(SCc3[nH]c(=O)[nH]c3C(=O)CCCCC(=O)OCC)nc21,9.28% (active)
10,O=C(NNC(=O)C1CCCN(S(=O)(=O)c2cccc(Cl)c2)C1)C1CC1 (stereo unspecified),0.674% (inactive)
11,O=C(c1ccc(Cl)cc1)N1CCCC1,-0.435% (inactive)
12,Cc1cc(C)cc(NC(=O)C(CC(C)C)NS(=O)(=O)c2ccc3c(c2)oc(=O)n3C)c1 (stereo unspecified),3.86% (inactive)
13,COc1cccc(/C=C(\C#N)c2nc3ccc(C)cc3[nH]2)c1OC,13.2% (active)
14,C/C(=N\NC(=O)CNC(=O)c1ccccc1Br)c1ccccc1,-0.31% (inactive)
15,CC(C)Cn1cnc2c1c(=O)[nH]c(=O)n2CC(C)C,-1.78% (inactive)
16,COc1cccc(/C=C2/C(=O)NC(=O)N(c3ccccc3F)C2=O)c1,4.98% (active)
17,CSCCC(NC(C)=O)C(=O)OCC(=O)Nc1nnc(C(C)C)s1 (stereo unspecified),-1.34% (inactive)
18,Nc1[nH]c(=O)[nH]c(=O)c1N=Nc1cccc(Br)c1,-1.15% (inactive)
19,CCC(=O)Nc1cccc(Nc2nc(Cl)nc(Nc3cccc(NC(=O)CC)c3)n2)c1,0.686% (inactive)
20,Cc1ccc(S(=O)(=O)N/N=C/c2ccc(N(C)C)c(Br)c2)cc1,-1.16% (inactive)
21,Cc1nc(C)n(CCC(=O)N2CCN(Cc3ccccc3F)C[C@@H]2C(C)C)n1,-0.818% (inactive)
22,NS(=O)(=O)c1cccc(S(=O)(=O)c2ccc(Br)cc2)c1,1.39% (inactive)
23,CCOC(C(=O)c1ccccc1)c1ccccc1 (stereo unspecified),-0.174% (inactive)

row,Compound,activation
1,O=C(Nc1ccc(F)c(Cl)c1)/C(=C/c1cccc([N+](=O)[O-])c1)NC(=O)c1cccs1,0.762% (inactive)
2,CCC(CC)C(=O)Nc1cccc(C(=O)N2CCCC2)c1,5.74% (active)
3,Cc1ccc(N2C(=O)C3C4c5ccccc5C(CO)(c5ccccc54)C3C2=O)cc1 (stereo unspecified),-0.914% (inactive)
4,FC(F)(F)c1ccc(Nc2nc(NC3CC3)c3ncn(C4CCCCC4)c3n2)cc1,0.642% (inactive)
5,CC(C)CCSc1nc2c(c(=O)n1Cc1ccco1)C1(CCCCC1)Cc1ccccc1-2,16.5% (active)
6,CCCOC(=O)COc1ccc2c(C)cc(=O)oc2c1,-0.0136% (inactive)
7,COc1ccc2ccccc2c1CN1CCc2nnc(C(C)NC(=O)C(C)C)n2CC1 (stereo unspecified),1.9% (inactive)
8,COc1ccccc1C1C(C#N)=C(N)Oc2n[nH]c(-c3ccc4ccccc4c3)c21 (stereo unspecified),-0.23% (inactive)
9,CCCOC1(C(F)(F)F)NC(=O)N(c2ccc(C(C)C)cc2)C1=O (stereo unspecified),10.8% (active)
10,O=C(CCc1ccccc1)Nc1cccc(C(=O)N2CCOCC2)c1,11.5% (active)
11,COc1ccc(CNC2CCN(c3cccc(NC(=O)c4cccnc4)c3)CC2)cc1,-0.19% (inactive)
12,CCOC(=O)c1c(NC(=O)c2nn3c(C(F)(F)F)cc(-c4ccc(OC)cc4)nc3c2Cl)sc2c1CCCC2,0.0805% (inactive)
13,COc1ccccc1N1CCN(C(=O)c2cc(-c3ccc(Cl)c(Cl)c3)nc3ccccc23)CC1,-0.435% (inactive)
14,CCOc1ccccc1-c1cc(C(=O)N2CCOCC2)c2ccccc2n1,13.1% (active)
15,CC(C)(C)c1ccc(C(=S)NCCCn2ccnc2)cc1,1.31% (inactive)
16,CCC(=O)NC(c1nnc2n1CCN(Cc1ccc3cccnc3c1)CC2)C(C)C (stereo unspecified),0.149% (inactive)
17,O=C(CSc1nnc(Cc2ccccc2)o1)c1ccc([N+](=O)[O-])cc1,-0.861% (inactive)
18,CCc1cc(C(=O)COc2ccc([N+](=O)[O-])cc2)c(O)cc1O,-0.273% (inactive)
19,FC(F)Oc1ccccc1C1C=C(c2ccc(Cl)cc2)Nc2nnnn21 (stereo unspecified),-0.0148% (inactive)
20,COc1ccc(-c2noc(Nc3ccc(F)cc3)n2)cc1OC,-0.36% (inactive)
21,O=C(Nc1ccccc1)NC1(C(=O)Nc2ccc(F)cc2F)CCCCC1,0.408% (inactive)
22,COc1ccc(N2C(=O)CSC2c2ccccc2F)cc1Cl (stereo unspecified),-0.327% (inactive)
